# Measurements published in PubChem BioAssay AID463173 (ICCB-Longwood Screening Facility, Harvard Medical School, 2010).
# In all, about 52,000 compounds went through this assay and about 4,300 (8.3%) were called active. For the sample, actives were picked, then their nearest neighbours and some compounds at random. Unmarked numbers belong to inactive results. No stated cut-off is given here; in the data, active means survival mostly below about 52% (no sharp cut-off); inactive means mostly above about 56%.
# Test system: DeltatarO mutant
# Assay: growth inhibition of S. aureus wild type versus tarO mutant, primary screen, teichoic acid synthesis inhibitors, RN4220, OD600 (AID 463173)
# Settings: OD600, 18 h, hits give low values, screened at 18.75 µg/mL (by protocol)
row,Structure (SMILES),survival
1,COc1ccc(C(=O)Nc2ccc(-c3cc4ccccc4oc3=O)c(C)c2)cc1OC,69%
2,CCOC(=O)c1ccc2ncc(C(=O)OCC)c(NCCc3ccc(OC)c(OC)c3)c2c1,53%
3,CC(C)n1cc2c(c1-c1ccccc1Cl)c(=O)n(C)c(=O)n2C,89%
4,CCn1c(CN2CCCCC2)nc2cc(NC(=O)COc3cc(C)ccc3C(C)C)ccc21,73%
5,COC(=O)CN1C(=O)CSc2ccc(S(=O)(=O)Nc3ccccc3)cc21,91%
6,Cc1nc2cc(C(=O)NCCC3=CCCCC3)ccc2n1-c1ccc(Br)cc1,60%
7,CCc1nnc(SCc2cccc(Cl)c2)c2cc3sccc3n12,-2% (active)
8,O=C(c1ccc2c(Cl)c3c(nc2c1)CCCC3)N1CCN(c2cccc(C(F)(F)F)c2)CC1,64%
9,CCOc1ccccc1NC(=O)Nc1ccc2nc(N3CCN(C)CC3)cc(C)c2c1,75%
10,Cc1ccc2ncc(C(=O)N3CCN(c4ccccc4F)CC3)c(=O)n2c1,102%
11,COc1ccccc1CNC(=O)C1CCN(S(=O)(=O)c2c(C)noc2/C=C/c2c(C)cc(C)cc2C)CC1,79%
12,Nc1c(C(=O)Nc2ccc(Cl)cc2F)sc2nc(-c3cccs3)ccc12,58%
13,Fc1ccc(Nc2nc(SCc3cccc(Cl)c3)nc3ccccc23)cc1,70%
14,Cc1c(Cl)cccc1Nc1nc2ccc(C(=O)c3ccccc3)cc2n2cnnc12,77%
15,O=C(Cn1cc(C(=O)c2ccco2)c2ccccc21)Nc1ccccc1C(F)(F)F,74%
16,CCC(=O)Nc1ccc(-c2nc3ccc(NC(=O)CC)cc3[nH]2)cc1,66%
17,COc1ccc(C(=O)NCCn2cc(SCc3cccc(F)c3)c3ccccc32)cc1OC,52%
18,COc1ccc(S(=O)(=O)N(CC(=O)Nc2cccnc2)c2ccc(Cl)cc2)cc1,30% (active)
19,Cc1ccc(OCCn2nnc3sc4c(c3c2=O)CCC(C)C4)cc1 (stereo unspecified),54%
20,Cc1cc(C)cc(NCc2nnc3n2CCCCC3)c1,89%
21,COC(=O)c1c(NC(=O)Nc2ccc(Cl)cc2)sc(C)c1C,74%
22,c1ccc(CCn2nnnc2CN2CCCc3ccccc32)cc1,93%
23,CCCC(c1nnnn1CC1CCCO1)N(Cc1cccs1)Cc1cc2ccc(C)c(C)c2[nH]c1=O (stereo unspecified),71%
24,O=C(C1CCC(CNS(=O)(=O)c2cccs2)CC1)N1CCN(c2ccc(Cl)cc2)CC1 (stereo unspecified),60%
25,Oc1ccccc1C1OCC(C2CC=CCC2)CO1 (stereo unspecified),96%
26,CCOc1ccc(C2=C(C(=O)CC)Sc3nncn3N2C(=O)CC)cc1,17% (active)

row,Structure (SMILES),survival
1,Cc1ccc(S(=O)(=O)c2nc(-c3cccc(Br)c3)oc2N2CCCCCC2)cc1,45% (active)
2,COc1ccc(-c2nc(C)c(CCNC(=O)C(=O)Nc3c(C)cccc3C)s2)cc1OC,85%
3,CCc1nc2ccccc2n1CCCCOc1ccc(Cl)cc1,-3% (active)
4,Cc1ccc(NC(=O)Cc2ccc(NC(=O)N3CCCCc4ccccc43)cc2)cc1Cl,93%
5,COc1cc(Cl)c(C)cc1NC(c1ccccc1)c1nnc(-c2ccccc2Cl)o1 (stereo unspecified),69%
6,Cc1ccc2oc(C(=O)Nc3cccc(Cl)c3)cc(=O)c2c1,92%
7,CC(=O)c1cccc(N(C(=O)Cn2nnc3ccccc32)C(C(=O)NCc2ccccc2)c2ccc(F)cc2)c1 (stereo unspecified),85%
8,Cc1c(C(=O)Nc2ccc(F)c(F)c2)oc2ccc(S(=O)(=O)N3CCCCC3)cc12,52% (active)
9,Cn1c(CNc2nc(-c3ccccc3)cs2)nnc1SCC(=O)c1ccccc1,51% (active)
10,CCOC(=O)c1c(C)oc2nc(C)nc(NCc3ccccc3OCC)c12,102%
11,CC1CCC(Nc2nnnn2-c2ccccc2)CC1 (stereo unspecified),87%
12,Cc1ccc(-n2nnnc2CNC(=O)c2cc(C(F)(F)F)cc(C(F)(F)F)c2)cc1C,0% (active)
13,COc1cc(CNc2ccc3c(c2)ncn3C(C)C)cc(OC)c1OC,64%
14,CC1=Nc2cc(C(=O)NC3CCCC3)ccc2Sc2ccc(Br)cc21,57%
15,COc1ccc(NC(=O)Cn2c(=O)n(CCCC(=O)NCc3ccccc3Cl)c(=O)c3ccccc32)c(OC)c1,125%
16,Cc1ccc(CN(Cc2ccco2)C(=O)c2ccccc2Br)o1,47%
17,CCSc1ncc(Cl)c(C(=O)Nc2nc3ccc(Cl)cc3s2)n1,100%
18,COC(=O)c1cc2occc2n1Cc1nc(-c2ccc(C)cc2)oc1C,69%
19,CCc1ccc(O)c(C(=O)c2cnc3cc(-c4ccc(C)cc4)nn3c2)c1,89%
20,Cc1ccc(-c2c3c(=O)n(C)c(=O)n(C)c3c3c(C(F)(F)F)nc4ccccc4n23)cc1,77%
21,O=C(NCCc1ccccc1)c1ccc2nc(CCc3ccccc3)oc2c1,32% (active)
22,CC(=O)N(Cc1cccnc1)c1nc2c(C)c(C)ccc2s1,72%
23,CCOC(=O)c1cccc(NC(=O)Cn2nc3c(cc2=O)CCCC3)c1,37% (active)
24,COC(=O)c1ccc(N2C(=O)c3ccc(N)cc3C2=O)cc1,73%
25,COc1cc(OC)cc(-c2nc3nc(C)c(CCC(=O)Nc4ccc(Cl)cc4)c(C)n3n2)c1,65%
26,CC(C)CCNC(=O)c1ccc2c(c1)NC(=O)C(CS(=O)(=O)Cc1ccc(F)cc1)N2 (stereo unspecified),80%

row,Structure (SMILES),survival
1,Cc1cc(C)cc(NC(=O)c2cccc3c2C(=O)N(C2CCCCC2)C3)c1,33% (active)
2,Cc1ccc(Cn2c(SCc3ccc(C(=O)N4CCCCCC4)cc3)nc3ccncc32)cc1,71%
3,Cc1nc2c(C(=O)NCc3ccccc3)c[nH]n2c(=O)c1Cc1ccccc1Cl,49%
4,CC1CN(C(=O)CCC(=O)NCc2cccs2)c2cc(Cl)ccc2O1 (stereo unspecified),84%
5,COc1cccc(C2CC(=O)Nc3c2c(=O)n(C)c2ncnn32)c1OC (stereo unspecified),166%
6,CN1CCN(C(=O)C(=O)Nc2c3c(nn2-c2ccc(F)cc2)CSC3)CC1,72%
7,COc1ccc(C2C(C(=O)Nc3ccc(C)cc3C)=C(C)Nc3nc(SCc4cccc(C)c4)nn32)c(OC)c1 (stereo unspecified),164%
8,COc1cc(Cl)c(NC(=O)CCS(=O)(=O)c2ccc3c(c2)NC(=O)CO3)c(OC)c1,90%
9,Cc1ccc(-n2cc(C(=O)OCc3ccc(Cl)cc3)c3ccccc3c2=O)cc1,67%
10,CC(C)NC(=O)CSc1nc2ccccc2nc1N1CCCCC1,-26% (active)
11,CC(=O)Nc1ccc(NC(=O)CSc2nc3ccccc3nc2N2CCOCC2)cc1,83%
12,CCOc1cc(C2C(C(=O)OC)=C(C)NC3=C2C(=O)c2ccccc23)cc(Cl)c1O (stereo unspecified),29% (active)
13,O=C(Nc1cccc(Cl)c1)c1cc(-c2ccc3c(c2)OCCO3)on1,103%
14,Cc1ccc(NC(=O)Cn2c(=O)oc3cc(S(=O)(=O)N4CCCCCC4)ccc32)cc1Cl,93%
15,CC1=C(C(=O)Nc2ccccc2)C(c2ccc(C)o2)NC(=S)N1 (stereo unspecified),61% (active)
16,Cn1cc(-c2cc3n(n2)CCC(=O)N3CCCC(=O)NCc2ccccc2Cl)c2ccccc21,109%
17,CN(C)c1ccc(CNC(=O)C2CCN(c3nc4ccccc4[nH]3)CC2)cc1,63%
18,CC(C)CCNC(=O)C(=O)Nc1c2c(nn1-c1ccccc1)CS(=O)(=O)C2,77%
19,CN(C(=O)c1cc(-c2ccccc2O)on1)c1ccccc1,40% (active)
20,NC(=O)CSc1nc2cc3c(cc2c(=O)n1CCCCCC(=O)NCc1ccc2c(c1)OCO2)OCO3,81%
21,CC(C)c1cccc(C(C)C)c1NS(=O)(=O)c1cccs1,41% (active)
22,CCOC(=O)c1c(NC(=O)c2cc(C(C)C)on2)sc(C)c1C,49%
23,Cc1cc(N2CCC(C(O)(c3ccccc3)c3ccccc3)CC2)nc(C)n1,108%
24,Cc1ccc(N(C)S(=O)(=O)c2ccc3c(c2)C(C)(C)C(=O)N3C)cc1C,80%
25,O=S1(=O)c2ccccc2N(Cc2ccccc2F)c2ccccc21,92%
26,O=C(NCc1ccccc1)c1cccn1-c1nnc(N2CCCC2)s1,55%

row,Structure (SMILES),survival
1,CCOc1ccccc1NC(=O)N(C)CCc1c(C)nn(CC)c1C,120%
2,COc1ccc(C(=O)NCC(c2ccco2)S(=O)(=O)c2ccc(F)cc2)cc1 (stereo unspecified),68%
3,CN(C)S(=O)(=O)c1ccc2c(c1)nnn2CCNC(=O)Nc1ccc(Br)cc1,83%
4,Cc1ccc(-n2nc(C)c3c(C(=O)Nc4ccc(C)cc4Cl)cc(C)nc32)cc1,63%
5,CCOC(=O)c1ccc(N2C(=O)Cc3cc(OCC)c(OCC)cc3C2c2ccccc2)cc1 (stereo unspecified),117%
6,COc1ccc(N2CC(NC(=O)c3ccc(OC(C)C)cc3)CC2=O)cc1 (stereo unspecified),0% (active)
7,CCOC(=O)Cn1c(=O)n(-c2ccccc2OC)c2nc(-c3ccccc3)nc(C(N)=O)c21,-1% (active)
8,COc1ccc(NC(=O)CSc2nc3c(oc4ccccc43)c(=O)n2-c2ccccc2)cc1OC,63%
9,Cc1cccc(-c2nc3cc(NC(=O)COc4ccccc4F)ccc3o2)c1,103%
10,COc1ccc(C2C(=O)N(C3CCCCCC3)CC(=O)N2Cc2ccc(C)cc2)cc1 (stereo unspecified),60%
11,CCOC(=O)c1c(NC(=O)c2cc(-c3ccc(Cl)cc3)on2)sc(C)c1C,68%
12,CC(=O)Nc1ccccc1-c1nc2ccccc2n(CC(=O)c2ccc(C)c(C)c2)c1=O,104%
13,CCOC(=O)c1cnc2cc(-c3ccc(OCC)cc3)nn2c1-c1ccccc1,68%
14,CN(C)C(=O)c1c(NC(=O)c2ccccc2F)sc2c1CCCC2,76%
15,COc1ccc(-c2cn3c(n2)sc2cc(C(=O)NCCCN4CCN(C)CC4)ccc23)cc1,95%
16,COc1ccc(CCNC(=O)C2CCCN(c3nc4c(C)cc(C)cc4s3)C2)cc1OC (stereo unspecified),81%
17,CCOC(=O)c1[nH]c(Cc2[nH]c(C(=O)OCC)c(C)c2CC(=O)OC)c(CCC(=O)OC)c1C,70%
18,O=C(NCCc1nc2ccccc2n1CCOc1ccc(Cl)cc1)C1CCCCC1,36% (active)
19,CCOc1ccc(CCNCc2c(C(=O)O)n(Cc3ccc(C)cc3)c3cc(OC)ccc23)cc1,58%
20,CCC(Sc1nc2nccnc2c(=O)n1Cc1ccccc1Cl)C(=O)NC1CCCCC1 (stereo unspecified),99%
21,Cc1ccc(Cn2ccc(NC(=O)c3cc(-c4ccc(Cl)c(Cl)c4)on3)n2)cc1,45% (active)
22,O=C(CSc1nc(-c2cccs2)nc2cc(=O)[nH]n12)Nc1ccccc1Cl,76%
23,Cc1ccc2c(=O)cc(C(=O)Nc3ccc(S(=O)(=O)N4CCCCC4)cc3)oc2c1C,90%
